In PMC4081100, “A DNA-binding-site landscape and regulatory network analysis for NAC transcription factors in Arabidopsis thaliana” one finds binding signal data, which are given here for twelve sequences.

What all share (experiment): universal protein binding microarray (PBM); transcription factors of Arabidopsis thaliana; high values mean tight binding
The target of experiment [1] is T1, GST-ANAC092(1-176) (Arabidopsis thaliana, UniProt Q9FKA0 1-176).
T1 sequence: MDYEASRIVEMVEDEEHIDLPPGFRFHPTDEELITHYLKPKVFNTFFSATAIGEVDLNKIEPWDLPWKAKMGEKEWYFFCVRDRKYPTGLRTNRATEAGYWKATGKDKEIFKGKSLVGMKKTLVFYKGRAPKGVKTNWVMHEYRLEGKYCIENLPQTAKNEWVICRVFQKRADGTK
Conditions: protein: recombinant; tags: GST; chain copies: 2; dsDNA, one strand shown. The gist of the method:
(§1)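 Protein amounts were determined by A280 or anti-GST western blot after glutathione–Sepharose 4B purification of GST-tagged proteins induced in cells, with zinc acetate included for zinc-finger proteins. Duplicate runs at 200 to 500 nM final were done on custom all-10-mer Agilent 4 × 180K arrays made double-stranded by primer extension. The normalised enrichment score (E-score) over gapped and ungapped 8-mers is the measure of binding.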

For experiment [2], the target named is T2, GST-ANAC019 NAC domain (Arabidopsis thaliana, UniProt Q9C932 14-162).
T2 sequence: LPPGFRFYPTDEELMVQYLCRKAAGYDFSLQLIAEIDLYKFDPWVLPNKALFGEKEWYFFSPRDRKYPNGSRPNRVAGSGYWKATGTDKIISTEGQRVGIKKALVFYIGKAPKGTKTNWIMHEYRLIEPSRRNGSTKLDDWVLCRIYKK
Conditions: protein: recombinant; tags: GST; chain copies: 2; dsDNA, one strand shown. An outline of the steps:
as §1

Experiment [3] concerns the target T3, GST-ANAC055(1-171) (Arabidopsis thaliana, UniProt Q9LDY8 1-171).
T3 sequence: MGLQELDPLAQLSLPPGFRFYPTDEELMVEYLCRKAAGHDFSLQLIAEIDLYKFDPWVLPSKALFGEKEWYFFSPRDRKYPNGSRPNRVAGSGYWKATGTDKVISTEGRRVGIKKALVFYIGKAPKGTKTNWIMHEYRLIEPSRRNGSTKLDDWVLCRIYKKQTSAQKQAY
Conditions: protein: recombinant; tags: GST; chain copies: 2; dsDNA, one strand shown. An outline of the steps: as §1

The target of experiment [4] is T4, GST-ATAF1 NAC domain (Arabidopsis thaliana, UniProt Q39013 7-158).
T4 sequence: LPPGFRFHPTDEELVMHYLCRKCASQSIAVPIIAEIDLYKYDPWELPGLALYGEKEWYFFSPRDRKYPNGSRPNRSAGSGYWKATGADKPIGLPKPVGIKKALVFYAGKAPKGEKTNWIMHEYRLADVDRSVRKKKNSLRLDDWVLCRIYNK
The conditions noted are these: protein: recombinant; tags: GST; chain copies: 2; dsDNA, one strand shown. The gist of the method: as §1

The target in experiment [5] is T5, GST-NAP(1-166) (Arabidopsis thaliana, UniProt O49255 1-166).
T5 sequence: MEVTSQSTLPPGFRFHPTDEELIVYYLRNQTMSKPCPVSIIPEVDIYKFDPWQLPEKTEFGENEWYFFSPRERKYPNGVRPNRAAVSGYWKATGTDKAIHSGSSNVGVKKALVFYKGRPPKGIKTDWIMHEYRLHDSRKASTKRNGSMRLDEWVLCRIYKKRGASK
Conditions: protein: recombinant; tags: GST; chain copies: 2; dsDNA, one strand shown. An outline of the steps:
as §1

The target in experiment [6] is T6, GST-NST2(1-184) (Arabidopsis thaliana, UniProt Q9M274 1-184).
T6 sequence: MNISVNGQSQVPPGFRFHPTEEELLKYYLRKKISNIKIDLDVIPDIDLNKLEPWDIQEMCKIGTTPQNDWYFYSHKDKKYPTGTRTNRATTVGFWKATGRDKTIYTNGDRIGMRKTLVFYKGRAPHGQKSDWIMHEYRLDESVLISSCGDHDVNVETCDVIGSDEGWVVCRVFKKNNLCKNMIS
The conditions noted are these: protein: recombinant; tags: GST; chain copies: 2; dsDNA, one strand shown. An outline of the steps:
as §1

Experiment [7] has as its target T7, GST-SND1(1-203) (Arabidopsis thaliana, UniProt Q9LPI7 1-203).
T7 sequence: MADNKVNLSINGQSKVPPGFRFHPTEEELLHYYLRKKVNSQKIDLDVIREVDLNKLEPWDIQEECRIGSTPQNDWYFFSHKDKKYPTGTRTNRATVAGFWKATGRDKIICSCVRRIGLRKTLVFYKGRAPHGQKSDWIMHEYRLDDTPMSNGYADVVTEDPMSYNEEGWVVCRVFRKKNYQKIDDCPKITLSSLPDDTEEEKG
Conditions: protein: recombinant; tags: GST; chain copies: 2; dsDNA, one strand shown. An outline of the steps: as §1

The target in experiment [8] is T8, GST-VND3 NAC domain (Arabidopsis thaliana, UniProt Q9FH59 12-162).
T8 sequence: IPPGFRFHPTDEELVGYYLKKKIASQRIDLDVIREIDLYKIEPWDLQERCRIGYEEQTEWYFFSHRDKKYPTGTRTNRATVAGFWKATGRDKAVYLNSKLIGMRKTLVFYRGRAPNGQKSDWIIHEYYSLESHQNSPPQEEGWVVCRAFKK
The conditions noted are these: protein: recombinant; tags: GST; chain copies: 2; dsDNA, one strand shown. An outline of the steps:
as §1

For experiment [9], the target named is GST-WRKY1(266-371) (Arabidopsis thaliana, UniProt Q9SI37 266-371). The conditions noted are these: protein: recombinant; tags: GST; dsDNA, one strand shown. An outline of the steps: as §1
Sequence of GST-WRKY1(266-371) (Q9SI37 266-371): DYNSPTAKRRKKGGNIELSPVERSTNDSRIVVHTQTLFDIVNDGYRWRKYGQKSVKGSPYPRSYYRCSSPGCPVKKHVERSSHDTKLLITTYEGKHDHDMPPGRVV
The target in experiment [10] is T9, GST-ANAC092(1-285) full length (Arabidopsis thaliana, UniProt Q9FKA0 1-285).
T9 sequence: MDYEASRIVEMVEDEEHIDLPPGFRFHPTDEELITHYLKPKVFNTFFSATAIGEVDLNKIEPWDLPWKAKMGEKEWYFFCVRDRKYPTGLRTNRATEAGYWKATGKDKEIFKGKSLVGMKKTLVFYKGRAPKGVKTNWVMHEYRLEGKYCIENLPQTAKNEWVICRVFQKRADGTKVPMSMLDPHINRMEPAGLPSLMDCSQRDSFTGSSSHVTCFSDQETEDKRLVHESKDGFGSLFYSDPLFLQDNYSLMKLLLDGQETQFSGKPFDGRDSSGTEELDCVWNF
Conditions: protein: recombinant; tags: GST; chain copies: 2; dsDNA, one strand shown. An outline of the steps:
as §1

In experiment [11] the target is T10, GST-NTL8 NAC domain (Arabidopsis thaliana, UniProt Q9XIN7 14-156).
T10 sequence: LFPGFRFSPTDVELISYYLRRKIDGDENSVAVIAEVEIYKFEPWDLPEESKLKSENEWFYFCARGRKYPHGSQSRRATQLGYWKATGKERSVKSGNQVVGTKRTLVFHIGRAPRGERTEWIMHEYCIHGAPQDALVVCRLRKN
The conditions noted are these: protein: recombinant; tags: GST; chain copies: 2; dsDNA, one strand shown. The gist of the method:
as §1

The target of experiment [12] is T11, GST-VND7 NAC domain (Arabidopsis thaliana, UniProt Q9C8W9 9-158).
T11 sequence: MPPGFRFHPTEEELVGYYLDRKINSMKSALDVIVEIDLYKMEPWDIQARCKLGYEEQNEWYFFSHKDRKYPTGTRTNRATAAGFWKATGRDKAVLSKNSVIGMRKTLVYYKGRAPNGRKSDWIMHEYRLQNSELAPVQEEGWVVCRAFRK
Conditions: protein: recombinant; tags: GST; chain copies: 2; dsDNA, one strand shown. An outline of the steps: as §1

Experiment [13] concerns the target GST-NTL6(1-168) (Arabidopsis thaliana, UniProt Q9SCK6 1-168). The conditions noted are these: protein: recombinant; tags: GST; chain copies: 2; dsDNA, one strand shown. An outline of the steps:
as §1

Sequence of GST-NTL6(1-168) (Q9SCK6 1-168): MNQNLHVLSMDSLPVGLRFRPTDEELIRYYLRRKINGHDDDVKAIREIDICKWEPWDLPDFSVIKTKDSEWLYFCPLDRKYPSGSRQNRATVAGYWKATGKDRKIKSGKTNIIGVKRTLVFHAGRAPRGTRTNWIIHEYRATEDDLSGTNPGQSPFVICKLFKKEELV

AGTTGACG: the binding signal is 0.0881 E-score in [1]; 0.0919 E-score in experiment [2]; 0.0862 E-score in experiment [3]; 0.213 E-score in experiment [4]; 0.0554 E-score in [5]; 0.107 E-score in experiment [6]. For the same sequence, the binding signal in experiment [7] was 0.198 E-score; in experiment [8], 0.0565 E-score; in experiment [9] it was 0.43 E-score.
On to ACGTTACG, for which the binding signal was found to be 0.389 E-score in experiment [1]; 0.302 E-score in experiment [2]; 0.299 E-score in [3]; 0.268 E-score in experiment [4]; 0.441 E-score in experiment [10]; 0.341 E-score in experiment [5]. Further, the binding signal in [6] is 0.287 E-score; in experiment [11] it was 0.13 E-score; in [7], 0.44 E-score; in experiment [8] it was 0.333 E-score; in experiment [12], 0.39 E-score.
Consider AATACTTA, for which the binding signal in experiment [13] was determined as 0.405 E-score; in [2], 0.135 E-score; in experiment [3], 0.162 E-score; in experiment [4], 0.254 E-score; in experiment [10], 0.104 E-score; in [6], 0.0916 E-score. Besides, the binding signal in experiment [11] worked out at 0.0845 E-score; in experiment [7], 0.0985 E-score; in experiment [8], 0.187 E-score; in [12] it was 0.0602 E-score.
Take AAGTCAGA: the binding signal was 0.0562 E-score in [1]; 0.0583 E-score in experiment [13]; 0.0582 E-score in experiment [2]; 0.073 E-score in experiment [3]; 0.14 E-score in experiment [10]; 0.132 E-score in [6]. Moreover, the binding signal in experiment [7] was 0.0642 E-score; in experiment [8] it was 0.166 E-score; in experiment [9], 0.455 E-score.
In the case of AGTCAAAC, the binding signal in [13] is 0.0896 E-score; in [2], 0.0687 E-score; in experiment [3] it was 0.103 E-score; in [4] it was 0.109 E-score; in experiment [5], 0.0582 E-score; in [6], 0.0701 E-score. For the same sequence, the binding signal in experiment [11] turned out to be 0.07 E-score; in [7], 0.126 E-score; in experiment [8], 0.103 E-score; in experiment [9] it was 0.491 E-score.
Consider CGTCAACA, for which the binding signal came to 0.149 E-score in [1]; 0.0991 E-score in experiment [13]; 0.0912 E-score in experiment [2]; 0.135 E-score in experiment [3]; 0.156 E-score in experiment [4]; 0.196 E-score in [10]. Also, the binding signal in [5] was 0.116 E-score; in [6] it was 0.111 E-score; in experiment [7], 0.181 E-score; in experiment [8], 0.0753 E-score; in experiment [9], 0.435 E-score.
Take ATGCGTAA: the binding signal in [1] amounted to 0.319 E-score; in experiment [3] it was 0.108 E-score; in experiment [4], 0.115 E-score; in experiment [10] it was 0.356 E-score; in experiment [5], 0.175 E-score; in experiment [6] it was 0.243 E-score. In addition, the values for the binding signal in experiment [7], in experiment [8] and in experiment [12] were 0.436 E-score, 0.217 E-score and 0.188 E-score, respectively.
As for CAGTCAAC, the binding signal in [1] amounted to 0.0753 E-score; in experiment [4], 0.084 E-score; in [7], 0.0832 E-score; in [8] it was 0.0605 E-score; in experiment [9] it was 0.491 E-score.
In the case of ATACGCCA, the binding signal stood at 0.455 E-score in experiment [1]; 0.22 E-score in [3]; 0.331 E-score in experiment [4]; 0.455 E-score in [10]; 0.201 E-score in experiment [5]; 0.283 E-score in experiment [6]. Besides, the binding signal in experiment [11] was 0.0758 E-score; in experiment [7], 0.398 E-score; in experiment [8] it was 0.192 E-score; in [12] it was 0.247 E-score.
For AGCGTAAA, the binding signal in [1] is 0.223 E-score; in experiment [2], 0.0508 E-score; in [4] it was 0.12 E-score; in experiment [10] it was 0.241 E-score; in experiment [5], 0.126 E-score; in [6] it was 0.244 E-score. Also, the binding signal is 0.413 E-score in experiment [7], 0.15 E-score in experiment [8] and 0.119 E-score in experiment [12].
Regarding ATTTCTTA, the binding signal in experiment [13] came out at 0.409 E-score; in [3] it was 0.0799 E-score; in [4] it was 0.19 E-score; in experiment [10], 0.185 E-score; in [6], 0.126 E-score; in experiment [7], 0.225 E-score. Moreover, the figures for the binding signal in experiment [8] and in experiment [12] were 0.0914 E-score and 0.148 E-score, respectively.
For ACGTTACA, the binding signal in experiment [1] is 0.354 E-score; in experiment [3], 0.157 E-score; in experiment [4] it was 0.244 E-score; in experiment [10], 0.404 E-score; in [5], 0.23 E-score; in experiment [6], 0.222 E-score. Moreover, the binding signal was found to be 0.362 E-score in experiment [7], 0.217 E-score in experiment [8] and 0.153 E-score in experiment [12].
